According to PubChem BioAssay (NCI):
Values joined by “and” are separate entries in the source; they are usually repeats but may differ in a detail not shown here. Equal entries are not always repeated. This is part of a sample that, as a whole, favours compounds with a hit. Of some 83,000 tested, about 20% had one in any assay.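 Cells were grown in 96-well plates and exposed to the test compound at a single concentration for 48 hours; results are reported as percent growth, with values below 10 considered active.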 Active and inactive are the calls of the source.

Each molecule was assayed on MDA-MB-468 breast (assay: NCI-60 one-dose screen, 48 h (100 = growth as untreated, 0 = no growth, -100 = all killed)). Settings: 10 µM unless noted.

| Structure (SMILES) | growth |
| --- | --- |
| COc1cc(Cn2c(-c3ccccc3)c(Cl)c3c2-c2oncc2CC3)cc(OC)c1 | 114% (inactive) |
| O=C1/C(=C/c2c[nH]c(=O)[nH]c2=O)SC(=S)N1Cc1ccccc1 | 109% (inactive) |
| CN(C)CCCN1c2ccccc2Sc2ccc(Cl)cc21 | 9.1% (active) and 105% (inactive) and 77.4% (inactive) |
| COc1ccc2cnc(N)c(C#Cc3cc(C(=O)Nc4ccc(CN5CCN(C)CC5)c(C(F)(F)F)c4)cnc3C)c2c1 | 91.2% (inactive) |
| C#Cc1ccc(-n2c(/C=C/c3ccc4ccccc4c3)nc3ncccc3c2=O)cc1 | -16.1% (active) |
| CC(=O)c1cccc(O)c1 | 110% (inactive) |
| NCCNc1ccc2cc(-c3nc4ccccc4[nH]3)c(=O)oc2c1 | 94.9% (inactive) |
| N#C/C(=C1\SC(=O)CN1c1ccccc1)c1nc2ccccc2s1 | 115% (inactive) |
| COc1cc(/C=C/C(=O)c2c(-c3ccc(Cl)cc3)nc3sc(C)nn23)cc(OC)c1OC | 65.7% (inactive) |
| O=C1C=CC(=O)N1c1ccc(O)cc1 | 88.9% (inactive) |
| COc1cc(C2CC(c3ccc(Nc4nc(NCCO)nc(NCCO)n4)cc3)=NN2c2cc(Cl)cc(Cl)c2)cc(OC)c1OC (stereo not given) | -9.24% (active) |
| COc1ccc(-c2csc(NC(=O)CSc3nc(C)c(-c4ccccc4)n3Nc3ccccc3)n2)cc1 | 91.3% (inactive) |
| CN1c2ccccc2Sc2cc(/C=N/Nc3ccnc4cc(Cl)ccc34)ccc21 | 52.7% (inactive) |
| Cc1cccc(C)c1NC(=O)CN(CC(C)C)CC(O)COc1ccccc1 (stereo not given) | 94.5% (inactive) |
| CCOC(=O)c1cc2c(=O)oc3ccccc3c2oc1=O | 88.2% (inactive) |
| COc1ccc(NC2=C(Cl)C(=O)C(C)=C(C)C2=O)cc1OC | -38.8% (active) |
| CC1=CC2C(C(O)CC3(C)C2CC(C)C32OCOC23COCO3)C2(C)C/C(=C/O)C(=O)C=C12 (stereo not given) | -16.2% (active) |
| C[N+]1(CCc2ccccc2)CCC(CCC2CC[N+](C)(CCc3ccccc3)CC2)CC1 (stereo not given) | 28.8% (inactive) |
| CC(=O)c1ccc(NC(=O)COc2ccc(C3SCC(=O)N3c3ccc(Br)cc3)cc2)cc1 (stereo not given) | 92% (inactive) |
| O=C1c2ccccc2C(=O)c2c1ccc1c(=O)n(-c3ccccc3C(F)(F)F)nnc21 | -50.3% (active) |

| Structure (SMILES) | growth |
| --- | --- |
| CN(C)C(=O)OCc1ccc2c(Cl)cc(Cl)c(O)c2n1 | 27% (inactive) |
| O=C(CC1Sc2ccccc2NC1=O)NNc1cccc(Cl)c1Cl (stereo not given) | 95.2% (inactive) |
| O=C1/C(=C/c2ccc([N+](=O)[O-])s2)Oc2ccc(Cl)cc21 | -36.2% (active) |
| CCNC(=O)c1[nH]cc(-c2ccc(OC)cc2)c1-c1cc(OC)cc(OC)c1 | 76.2% (inactive) |
| [2H]C([2H])([2H])Oc1cccc(/C=C/C(=O)/C=C(/C=C/c2cccc(OC([2H])([2H])[2H])c2OC([2H])([2H])[2H])OB(F)F)c1OC([2H])([2H])[2H] | 54.6% (inactive) |
| CCO/C=N/C1=C(C#N)C(c2ccc(OC)cc2)c2sc3c(C)cccc3c2O1 (stereo not given) | -13% (active) |
| COC(=O)/C(CCC=C(C)C)=C1\[C@@H](OC(C)=O)C[C@@]2(C)[C@H]1C[C@@H](O)[C@H]1[C@@]3(C)CC[C@H](NC(=O)c4cnccn4)[C@@H](C)[C@@H]3CC[C@@]12C | 106% (inactive) |
| O=c1[nH]nnc2c1ncn2C1OC(CO)C(O)C1O (stereo not given) | 40.1% (inactive) |
| OCCNc1nccc(N2CCN(c3ccnc4cc(Cl)ccc34)CC2)n1 | 54.8% (inactive) |
| CC(C)C(NC(=O)CN)C(=O)O (stereo not given) | 104% (inactive) |
| OC(c1cc2c(Cl)cc(Cl)cc2c2cc(C(F)(F)F)ccc12)C1CCCCN1 (stereo not given) | -89.1% (active) |
| COc1ccc(C2=NN(C(=O)c3cc(OC)c(OC)c(OC)c3)C(c3ccc(C#N)cc3)C2)cc1OC (stereo not given) | -25.8% (active) |
| Nc1nsc(C(=O)c2ccc(O)cc2)n1 | 105% (inactive) |
| O=C(NCc1ccc2c(c1)OCO2)NCC1CCCC(CNC(=O)NCc2ccc3c(c2)OCO3)C1 (stereo not given) | 104% (inactive) |
| CCO/C=N/C1=C(C#N)C(c2ccc(Cl)cc2)c2c(c3ccc(C)cc3[nH]c2=O)O1 (stereo not given) | 96.8% (inactive) |
| CC(=O)OCC(=O)C1(O)C(C)CC2C3C=C(C)C4=Cc5c(cnn5-c5ccccc5)CC4(C)C3C(O)CC21C (stereo not given) | -10.9% (active) |
| CNC(=O)c1cc(-c2ccc(NC(=S)Nc3cccc(C(F)(F)F)c3)cc2)nc2cccnc12 | 47.9% (inactive) |
| CC(c1ccccc1)N1C(=O)C(C2SC(=S)N(C(C)c3ccccc3)C2=O)SC1=S (stereo not given) | 44.2% (inactive) |
| O=C1Nc2cc(Cl)ccc2/C1=C\c1ccc(OCc2ccccc2)cc1 | 98.5% (inactive) |
| Cc1ccc(-c2nn(Cc3cn(-c4cc(C)nc5ccccc45)nn3)c3ncnc(N)c23)cc1 | 15.4% (inactive) |
